# PubChem BioAssay AID1463 (National Center for Advancing Translational Sciences (NCATS), 2008)
# Out of some 280,000 compounds screened, about 2,600 (0.93%) were called active. Where a call stands in place of a potency, no number is given. Inconclusive results (about 8%) are left out. Calls follow the shape of the dose curve; as a rule, active = well fitted curve in the direction sought with a large enough effect; inconclusive = small, poorly fitted or top-dose-only effect; inactive = flat fitted curve, though single readings scatter. This excerpt belongs to a sample that is enriched for actives.
# Experiment: Counterscreen qHTS for Inhibitors of Tau Fibril Formation, Fluorescence Polarization; also: nearly all actives have a fitted effect of over 55% in size
# Conditions: tau K18 P301L (four-repeat tau fragment) Alexa594 fluorescence, heparin fibrillization; series mostly up to 57.7 µM
# Summary of the method: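 Human K18 P301L tau (15 uM unlabeled plus 0.24 uM Alexa 594-labeled, final) in 100 mM sodium acetate pH 7 was mixed with compound and 20 uM heparin and incubated 6 hr at 37 C.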
# Potency is read from the fitted curve at half-maximal effect; tags tell the direction and shape of the fitted curve or compound fluorescence and quenching.
row,Structure (SMILES),Potency
1,COc1cccc(/C=N/Nc2cc(C)nc(-c3ccccc3O)n2)c1O,8.91 µM [quencher] (active)
2,O=C(CCCN1C(=O)/C(=C\c2ccco2)SC1=S)Nc1cccc2ccccc12,inactive
3,CCCCCn1c(=O)[nH]c2cc(C(=O)Nc3cc(C)cc(C)c3)ccc2c1=O,inactive
4,CCOC(=O)c1ccc2c(c1)N(Cc1cccc(OC)c1)C(=O)c1ccccc1S2(=O)=O,inactive
5,COc1ccc(N=C(C)c2sc3ccccc3c2O)cc1,inactive
6,CCOc1cccc(NC(=O)CSc2ncc(-c3ccc(Cl)cc3)[nH]2)c1,11.2 µM [quencher] (active)
7,CCc1ccccc1NC(=O)N1CCN(C(=O)c2nsc3ccccc23)CC1,inactive
8,CCCC(=O)Nc1nc2ccc(NC(=O)c3c(F)c(F)c(OC)c(F)c3F)cc2s1,inactive
9,Cc1cc(C)c(NC(=O)CN2C(=O)c3cccnc3Oc3ccc(Cl)cc32)c(C)c1,inactive
10,COCCNc1ccnc(-c2cccc(NS(C)(=O)=O)c2)n1,inactive
11,CC(C)(C)OC(=O)N1CCC(c2c(C(=O)N3CCc4ccccc4C3)cnn2-c2ccc(F)cc2)CC1,inactive
12,CCN1CCN(c2ncnc3c2cnn3-c2ccc(C)c(C)c2)CC1,inactive
13,CCOC(=O)C1CCCN(C(=O)c2ccc3c(c2)sc2nc(-c4ccc(CC)cc4)cn23)C1 (stereo unspecified),inactive
14,Cc1ccc(NC(=O)c2cc(-c3ccc(C)o3)nc3ccccc23)nc1,inactive
15,Cc1ccc(NC(=O)Nc2cccc(C(F)(F)F)c2)nc1,inactive
16,CN(CC(=O)Nc1cccc(F)c1)CC(=O)Nc1cccc([N+](=O)[O-])c1,inactive
17,Cn1ccc(NC(=O)Nc2ccc(Cl)cc2)n1,inactive
18,COc1ccccc1CSc1nc2ccccc2[nH]1,inactive
19,COc1cc(OC)c2c(-c3cccc(-c4cccc(N)c4)c3)cc(=O)oc2c1,11.2 µM [quencher] (active)
20,CCOc1ccccc1CNC(=O)c1cnc2c(-c3ccc(OCC)c(OCC)c3)c(C)nn2c1C,inactive
21,COc1ccc(NC(=O)Nc2ccc3nsnc3c2)cc1,15.8 µM [quencher] (active)

row,Structure (SMILES),Potency
1,COc1ccccc1CNC(=O)c1ccc(-n2c(C)cc3c2CCCC3)cc1,inactive
2,CCOc1ccccc1N(CC)C(=O)c1cc2ccc3cccnc3c2[nH]1,inactive
3,Cc1ccc(CN2CCc3nc(N4CCN(C)CC4)ncc3C2)cc1,inactive
4,CC(C)(C)c1ccc(C(=O)NCCC(=O)NCc2ccco2)cc1,14.1 µM [quencher] (active)
5,CC(C)c1ccc(S(=O)(=O)Nc2ccc(O)c(Sc3nc4ccccc4s3)c2)cc1,14.1 µM [quencher] (active)
6,O=C(CC(c1cccs1)N1Cc2ccccc2C1=O)Nc1ccc(F)cc1F (stereo unspecified),inactive
7,Fc1ccc2[nH]c3c(N4CCN(Cc5ccc6c(c5)OCO6)CC4)ncnc3c2c1,25.1 µM [quencher] (active)
8,COc1cccc(C(=O)N(Cc2cccc(Cl)c2)Cc2ccco2)c1,inactive
9,COc1cccc(NC(=O)Nc2ccc3c(c2)N(C)C(=O)c2ccccc2S3)c1,inactive
10,CCc1ccc2nc3sc(C(=O)Nc4nnc(CC)s4)c(N)c3cc2c1,inactive
11,COc1ccc2[nH]cc(CCNc3ncnc4ccc(-c5ccccc5CN(C)C)cc34)c2c1,inactive
12,O=C(CCCN1C(=O)/C(=C/c2ccccc2)SC1=S)Nc1ccc(O)cc1,25.1 µM [quencher] (active)
13,O=C(CN1CCN(c2ccc(O)cc2)CC1)Nc1cc(S(=O)(=O)N2CCOCC2)ccc1Cl,inactive
14,CCC1CCCCN1C(=O)Cn1c(=O)n(CCCCCC(=O)NCc2ccccc2)c(=O)c2sccc21 (stereo unspecified),inactive
15,Cc1ccc(C)c(CNC(=O)c2cc3ccccn3n2)c1,inactive
16,COc1ccc(NC(=O)CSc2nc3ccccc3[nH]2)cc1,inactive
17,Cc1nn(C)cc1/C=N/NC(=O)c1sc2ccccc2c1Cl,inactive
18,Cc1cc(N/N=C/c2ccccc2F)c2ccccc2n1,inactive
19,CCOc1ccc(CCNC(=O)c2ccc3c(c2)sc2nc(-c4ccc(F)cc4)cn23)cc1OCC,inactive
20,O=C(NCCc1c[nH]c2ccccc12)C(=O)NCC1CCCO1 (stereo unspecified),inactive
21,COc1cccc(Nc2nc(N)c([N+](=O)[O-])c(NCc3ccco3)n2)c1,3.16 µM [quencher] (active)

row,Structure (SMILES),Potency
1,Cc1ccc(CSc2nc3cccnc3n2Cc2ccc(C(=O)NC3CC3)cc2)cc1,inactive
2,CCCCNc1nc2c(c(=O)n(C)c(=O)n2C)n1Cc1cccc(OC)c1,inactive
3,Clc1ccc(Nc2ncnc3c2nnn3Cc2ccccc2)cc1,inactive
4,Oc1ccc(N=Cc2sc3ccccc3c2Cl)cc1,10 µM [quencher] (active)
5,CCOc1ccc(-n2c(SCC(=O)NCc3ccccc3)nc3n[nH]c(C)c3c2=N)cc1,inactive
6,Cc1ccc(NC(=O)NC(C)c2c(-n3cccc3)sc(C)c2C)c(C)c1 (stereo unspecified),inactive
7,Cc1ccc(S(=O)(=O)NCc2nc3nc(C)cc(C)n3n2)cc1,inactive
8,COc1ccc(NC(=O)c2cn(-c3ccccc3)nc2SC)cc1,17.8 µM [quencher] (active)
9,CCc1ccc(CNC(=O)c2ccc(CS(=O)c3ccc(Br)cc3)o2)cc1 (stereo unspecified),inactive
10,CCCn1c2ccccc2c2cnn(CC(=O)N(CC)c3cc(C)ccc3C)c(=O)c21,inactive
11,O=C(NC1CC1)c1ccc2c(c1)NC(=O)c1ccccc1S2,inactive
12,COc1cccc(Nc2nc3ccccc3c3nncn23)c1,inactive
13,O=C(O)C1CCN(c2ccc([N+](=O)[O-])cc2[N+](=O)[O-])CC1,inactive
14,O=C(N/N=C/c1sc(N2CCCCC2)nc1-c1cccs1)c1cccnc1,15.8 µM [quencher] (active)
15,O=C1c2ccccc2C(=O)N1CCc1nn[nH]n1,inactive
16,COc1ccc(NC(=O)COCc2cc(-c3ccco3)on2)cc1,inactive
17,O=C(N/N=C/c1ccccn1)c1cccnc1,inactive
18,COc1cccc(CNC(=O)Cc2csc3nc(-c4ccccc4)cn23)c1,inactive
19,COc1ccc(CCNC(=O)C(=O)NCC(c2ccco2)S(=O)(=O)c2cccs2)cc1OC (stereo unspecified),inactive
